Experimental data reported in PubChem BioAssay (EPA / NIEHS).
Results filed as inconclusive are left out. The source made the active and inactive calls. The calls were made as follows: active = hit-call score of the fitted dose curve at least 0.9, where 1 is the maximum; inconclusive = response in the unintended direction; inactive = score below 0.9.

System: NCBI gene 100848466
Assay: NVS_NR_bPR: NovaScreen (NVS) Nuclear Receptor Binding Assay for bovine Progextron Receptor (PR) (AID 2283343);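 as to AC50: actives lower bound radioligand signal below DMSO meaning displacement of the label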
Procedure: NVS_NR_bPR is a biochemical, single-readout assay that uses extracted gene-proteins from Bovine uterine membranes in a tissue-based cell-free assay. Measurements were taken 18 hours after chemical dosing in a 96-well plate.NVS_NR_bPR is one of one assay component(s) measured or calculated from the NVS_NR_bPR assay. It is designed to make measurements of radioligand binding, a form of binding reporter, as detected with scintillation counting signals by Lysate-based radiodetection technology.Data from the assay component NVS_NR_bPR was analyzed into 1 assay endpoint. This assay endpoint, NVS_NR_bPR, was analyzed in the positive analysis fitting direction relative to DMSO as the negative control and baseline of activity. Using a type of binding reporter, loss-of-signal activity can be used to understand changes in the binding as they relate to the gene PGR. Furthermore, this assay endpoint can be referred to as a primary readout, because the performed assay has only produced 1 assay endpoint. To generalize the intended target to other relatable targets, this assay endpoint is annotated to the nuclear receptor intended target family, where the subfamily is steroidal.
Binding assays used specific radioligands (tritiated, iodinated) with non-radioactive competitive displacement ligands in agonist or antagonist protocols (as indicated) and various reference compounds and inhibitors to titrate specific binding to receptors and transporters. Most enzyme assays (CYPs, kinases, phosphatases, proteases, HDACs) used recombinant protein and specific substrates (fluorescence mostly, some colorimetric and radioactive) and inhibitors, followed by a biochemical separation of substrate and product. All assays for the biochemical HTS were initially run in duplicate at a single concentration (10 uM for CYP450 assays and 25 uM for all others). […] Each assay was run with positive and negative controls, and concurrent controls on every plate. The follow-up (secondary) screen tested active chemical-pairs in concentration series, as well as a few additional assays not tested in the primary screen, some selected negative inactives, and several cases re-run in the concentration series for confirmatory purposes.

Row | SMILES | AC50 | outcome
1 | CC(C)(C)C(O)C(Oc1ccc(Cl)cc1)n1cncn1 (stereo not drawn) | 39.8 µM (active) | –
2 | COc1nn(CSP(=S)(OC)OC)c(=O)s1 | – | inactive
3 | N#Cc1c(Cl)c(Cl)c(Cl)c(C#N)c1Cl | – | inactive
4 | O=[N+]([O-])c1c(Cl)c(Cl)c(Cl)c(Cl)c1Cl | – | inactive
5 | C[C@H]1[C@H](c2ccc(Cl)cc2)SC(=O)N1C(=O)NC1CCCCC1 | – | inactive
6 | CNC(=O)CSP(=S)(OC)OC | – | inactive
7 | COP(=S)(OC)Oc1ccc([N+](=O)[O-])cc1 | 7.33 µM (active) | –
8 | ClC1C(Cl)C(Cl)C(Cl)C(Cl)C1Cl (stereo not drawn) | – | inactive
9 | COP(=S)(OC)Oc1ccc(SC)c(C)c1 | 16.3 µM (active) | –
10 | Oc1ccc(Cl)cc1Cc1ccccc1 | 12.9 µM (active) [middle of 6 runs] | –
11 | O=C(O)C(F)(F)C(F)(F)C(F)(F)C(F)(F)C(F)(F)C(F)(F)C(F)(F)F | – | inactive
12 | Oc1cc(Cl)ccc1Oc1ccc(Cl)cc1Cl | – | inactive
13 | O=S(=O)(O)C(F)(F)C(F)(F)C(F)(F)C(F)(F)C(F)(F)C(F)(F)C(F)(F)C(F)(F)F | 25 µM (active) [middle of 5 runs] | –
14 | O=[N+]([O-])/N=C1\NCCN1Cc1ccc(Cl)nc1 | – | inactive
15 | CCCN(CCOc1c(Cl)cc(Cl)cc1Cl)C(=O)n1ccnc1 | 5.4 µM (active) | –
16 | CC(C)(C)C(O)/C(=C\c1ccc(Cl)cc1Cl)n1cncn1 (stereo not drawn) | – | inactive
17 | CC1(C)C(C=C(Cl)Cl)C1C(=O)OC(C#N)c1ccc(F)c(Oc2ccccc2)c1 (stereo not drawn) | – | inactive
18 | CC[C@H](C)[C@H]1O[C@]2(C=C[C@@H]1C)C[C@@H]1C[C@@H](C/C=C(\C)[C@@H](O[C@H]3C[C@H](OC)[C@@H](O[C@H]4C[C@H](OC)[C@@H](O)[C@H](C)O4)[C@H](C)O3)[C@@H](C)/C=C/C=C3\CO[C@@H]4[C@H](O)C(C)=C[C@@H](C(=O)O1)[C@]34O)O2 (tested in a mixture with another compound) | 6.14 µM (active) | –
